# Measured values as given in PubChem BioAssay (NCATS).
# Inconclusive results are not listed. Where a call stands in place of a potency, no number is given. Activity calls are given as the source filed them. The call rests on the fitted dose curve; in most records, active means well fitted inhibition curve with a large enough effect; inconclusive means small, poorly fitted or top-dose-only effect; inactive means flat fitted curve, though single readings scatter.
# Biological target: Calcium and integrin-binding protein 1 (Homo sapiens) (UniProt Q99828)
# Test: Primary qHTS for Identification of Calcium Integrin Binding Protein 1 (CIB1) Competitor (AID 1508620);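 further: GST tagged CIB1 binding a fluorescein labelled alphaIIb integrin peptide tracer; top concentration of the series differs between compounds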
# Conditions: CIB1-GST / FITC-alphaIIb peptide fluorescence polarization; series mostly up to 114 µM
# Method in brief: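 CIB1-GST (1 uM final) and compound incubated 15 min at room temperature before adding FITC-alphaIIb peptide tracer (100 nM final). Competition for binding read by fluorescence polarization (ex 480, em 540) after another 15 min at room temperature.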
# Chain of Calcium and integrin-binding protein 1 (Homo sapiens) (Q99828 whole entry, looked up): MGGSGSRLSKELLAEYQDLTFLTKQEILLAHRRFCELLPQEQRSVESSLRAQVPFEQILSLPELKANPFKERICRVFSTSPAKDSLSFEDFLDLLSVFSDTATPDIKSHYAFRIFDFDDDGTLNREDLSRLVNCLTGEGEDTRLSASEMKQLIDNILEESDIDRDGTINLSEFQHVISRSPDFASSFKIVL
row,Compound,Potency
1,COc1ccc(Nc2nn3c(=O)c4ccccc4nc3s2)cc1,inactive
2,CN(C)C1CCN(Cc2cc(COCc3ccccc3)c3cccnc3c2O)C1 (stereo not given),inactive
3,O=C1CCc2cc(S(=O)(=O)Nc3cc(F)cc(Cl)c3)c(F)cc2N1,inactive
4,Cc1ccc(S(=O)(=O)N2CCN(S(=O)(=O)c3ccc4c(c3)OCCO4)CC2)cc1,inactive
5,O=C(CCCc1ccccc1)NC(c1ccco1)c1cc(Cl)c2cccnc2c1O (stereo not given),inactive
6,Fc1ccccc1-c1nc(-c2ccc(-c3nn[nH]n3)cc2)no1,inactive
7,O=C(Nc1cncnc1)c1cccs1,inactive
8,CC(=O)c1ccc(-c2csc3ncnc(Sc4nnnn4C)c23)cc1,inactive
9,COc1ccc(C2c3c(ncn(Cc4ccccc4)c3=N)Oc3ccc4ccccc4c32)cc1OC (stereo not given),inactive
10,COc1ccc(C2=Nn3c(nnc3-c3ccc(OC)cc3OC)SC2)cc1,inactive
11,Cc1cc(C)nc(NC(=S)N2CCN(c3ccc(F)c(Cl)c3)CC2)c1,inactive
12,CCNC(=O)c1ccc(-c2ccc3ncnc(NCc4nc(C)cs4)c3c2)o1,inactive
13,Brc1cnc2nc(SCc3ccncc3)[nH]c2c1,inactive
14,O=C(OCC#CCSc1nnc(-c2ccccc2)o1)c1ccc(F)cc1,inactive
15,Nc1c(-c2ccncc2)cc[nH]c1=O,inactive
16,O=C1CCCC2=C1C1(CCC1)N=C(Nc1nc3ccccc3o1)N2,inactive
17,CCOC(=O)c1ccc(O)c2ncc(NCC3CCCN(CCc4ccccc4)C3)cc12 (stereo not given),inactive
18,Cc1ccc(OCCn2c(CCNC(=O)c3cccc(N)c3)nc3ccccc32)cc1,inactive
19,Cc1cc(NS(=O)(=O)c2ccc(NS(=O)(=O)Cc3ccc(Cl)c(Cl)c3)cc2)no1,inactive
20,Cc1ccc(-c2ccc(CNc3nc(-c4ccccc4C(C)C)nc4ccsc34)cc2)cn1,inactive

row,Compound,Potency
1,CN(C)c1cccc(-c2nccc(N3CCC(C(N)=O)CC3)n2)c1,inactive
2,Cc1ccnc(NC(=S)N2CC3CN(c4ncc(C(F)(F)F)cc4Cl)CC3C2)c1 (stereo not given),inactive
3,N#Cc1ccc(NS(=O)(=O)c2ccc3c(c2)CCC(=O)N3)cc1,inactive
4,COc1cc(O)c(C(CC(=O)N2CCC(C)CC2)c2ccc(OC)c(OC)c2)c(OC)c1 (stereo not given),inactive
5,O=C(Nc1ccc(Cl)c(Cl)c1)Nc1ccnc(-c2ccncc2)n1,inactive
6,Cc1cnc(-c2ccccc2C(C)C)nc1NCc1ccc(C#N)cc1,inactive
7,CCc1ccc(NC(=O)c2[nH]c(C)c(C(C)=O)c2C)cc1S(=O)(=O)Nc1ccc(C#N)cc1,inactive
8,CN(C)CCCNc1ncnc2ccc(-c3ccc4c(c3)OCO4)cc12,inactive
9,COc1ccc(C(=O)OCC#CCSc2nnc(-c3cccc4ccccc34)o2)cc1,inactive
10,Cc1cccc(CNc2ccnc(-c3cccc(C(F)(F)F)c3)n2)c1,inactive
11,FC(F)(F)c1ccccc1-c1nc(NCc2ccc(-c3ccccc3)cc2)c2ccccc2n1,inactive
12,Cc1nc(CCN(C)c2ncnc3ccc(-c4ccc5c(c4)OCO5)cc23)cs1,inactive
13,c1nc(NCC2CCCCC2)c2cc(-c3ccc4c(c3)OCO4)ccc2n1,inactive
14,O=C1c2ccccc2C(=O)N1c1cccc2cnccc12,inactive
15,O=C(Nc1ccc(-c2nc3ccccc3[nH]2)cc1)c1ccncc1,inactive
16,Cc1cc(C)nc(NC(=S)N2CCN(c3cccc4[nH]ccc34)CC2)c1,inactive
17,Cc1cc2c(s1)c1cnn(Cc3cccc(Cl)c3)c(=O)c1n2C,inactive
18,COc1ccc(C2=Nn3c(nnc3-c3ccccc3OC)SC2)cc1,inactive
19,O=S(=O)(NCCCCCCNS(=O)(=O)c1c(F)cccc1F)c1ccc2c(c1)OCCO2,inactive
20,CCOC(=O)c1c(-c2ccccc2)no[n+]1[O-],inactive
